In PubChem BioAssay one finds inhibition data, which are given here for 14 compounds.

Assay [1] has as its target Nuclear receptor coactivator 1 (Homo sapiens) (UniProt Q15788). The assay is described as follows: NCOA1 GAL4-fusion reporter inhibition – cell-based, luminescence, quadruplicate, confirmation (AID 588820).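 Also: 0% = DMSO wells and 100% = gossypol 36 µM treated wells.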 To be noted: HEK293 GAL4-SRC1 luciferase reporter, at 3.6 µM, hits give high values. Background: A reporter such as luciferase makes a cellular process visible.
A short description of assay [2]: repression of VP16-driven luciferase reporter – cell-based, luminescence, high throughput, counter-screen for SRC1 inhibitor project (AID 588824; in the data active = inhibition above about 25%). The following applies: cell-based VP16 transactivation luciferase luminescence; at 3.6 µM; hits give high values.

SMILES strings stand for the structures. Values without a mark were called inactive. The source made the active and inactive calls.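 The calls were made as follows, unless noted: active = mean inhibition above 46.68%, the untreated control wells mean plus 3 SD; inactive = the rest.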

Usually inhibition stands for the drop in the measured response relative to a control, in per cent.

Nuclear receptor coactivator 1 (Homo sapiens), sequence (Q15788 whole entry, looked up, the tested form may be a part): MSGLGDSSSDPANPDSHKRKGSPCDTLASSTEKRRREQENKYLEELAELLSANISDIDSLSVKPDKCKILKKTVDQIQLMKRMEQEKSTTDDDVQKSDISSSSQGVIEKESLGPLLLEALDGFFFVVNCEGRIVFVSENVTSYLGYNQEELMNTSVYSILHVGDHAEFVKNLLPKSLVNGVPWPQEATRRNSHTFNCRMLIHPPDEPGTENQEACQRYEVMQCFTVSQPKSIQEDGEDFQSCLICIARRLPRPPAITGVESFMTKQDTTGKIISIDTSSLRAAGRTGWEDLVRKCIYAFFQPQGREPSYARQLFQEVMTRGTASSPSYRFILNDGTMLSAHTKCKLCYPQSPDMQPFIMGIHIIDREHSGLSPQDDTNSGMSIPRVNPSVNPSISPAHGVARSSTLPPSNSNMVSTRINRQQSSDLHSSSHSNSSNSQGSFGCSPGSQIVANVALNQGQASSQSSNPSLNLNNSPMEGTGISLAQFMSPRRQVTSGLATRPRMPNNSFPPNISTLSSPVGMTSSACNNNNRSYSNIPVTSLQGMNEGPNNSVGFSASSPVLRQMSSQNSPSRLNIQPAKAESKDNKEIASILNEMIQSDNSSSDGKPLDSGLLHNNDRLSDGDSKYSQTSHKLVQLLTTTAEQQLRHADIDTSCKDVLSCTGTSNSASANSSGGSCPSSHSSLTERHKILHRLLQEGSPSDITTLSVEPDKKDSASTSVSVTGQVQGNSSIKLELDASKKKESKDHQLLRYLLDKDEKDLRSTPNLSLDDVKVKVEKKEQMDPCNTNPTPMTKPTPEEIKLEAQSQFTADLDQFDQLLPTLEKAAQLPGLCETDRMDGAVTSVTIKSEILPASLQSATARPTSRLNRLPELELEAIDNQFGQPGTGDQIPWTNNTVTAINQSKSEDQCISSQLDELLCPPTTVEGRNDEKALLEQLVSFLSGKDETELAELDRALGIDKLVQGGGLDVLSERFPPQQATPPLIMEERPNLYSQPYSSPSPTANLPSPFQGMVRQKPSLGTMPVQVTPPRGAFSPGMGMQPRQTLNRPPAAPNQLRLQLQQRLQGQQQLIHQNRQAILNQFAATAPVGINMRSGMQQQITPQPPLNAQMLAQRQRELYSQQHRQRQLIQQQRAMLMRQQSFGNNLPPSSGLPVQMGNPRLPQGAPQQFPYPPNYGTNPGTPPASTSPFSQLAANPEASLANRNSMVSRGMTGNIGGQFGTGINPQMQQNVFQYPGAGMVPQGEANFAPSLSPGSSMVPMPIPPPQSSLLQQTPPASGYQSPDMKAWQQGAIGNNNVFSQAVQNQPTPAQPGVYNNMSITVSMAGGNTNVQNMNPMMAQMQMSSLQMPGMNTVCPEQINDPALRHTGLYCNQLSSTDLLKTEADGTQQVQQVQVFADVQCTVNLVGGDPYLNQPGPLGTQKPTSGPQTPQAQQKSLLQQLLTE

In the case of `CCCCCCN1C2=NCCCN2c2ccccc21`, the inhibition in assay [1] is 1.1%; in assay [2], 10.4%.

On to `Cc1ccc(S(=O)(=O)N(C)c2ccc(C(=O)Nc3ccccc3C(=O)N3CCOCC3)cc2)cc1`, for which the inhibition was -10.1% in assay [1] and -3.41% in assay [2].

`Cc1cc(C)n(-c2ccc(C(=O)Nc3ccc(S(=O)(=O)NCc4ccco4)cc3)cc2)n1`: the figures for the inhibition in assay [1] and in assay [2] were -5.13% and 24.2%, respectively.

Regarding `Cc1ccccc1CN1CCC(Oc2ccc(C(=O)NCc3ccccn3)cc2)CC1`, the inhibition is -15.8% in assay [1] and 8.1% in assay [2].

As for `COc1ccc(C[C@H]2COC(=O)[C@@H]2Cc2ccc(OC3OC(CO)C(O)C(O)C3O)c(OC)c2)cc1OC` (stereo partly drawn), the inhibition was 9.39% in assay [1] and 31% (active) in assay [2].

Consider `O=C(c1ccccc1)c1sc(Nc2ccc3c(c2)OCO3)nc1-c1ccccc1`, for which the inhibition in assay [1] was 13.9%; in assay [2], 18.1%.

As for `O=C(Nc1ccc(Oc2ccccc2)cc1)c1ccc2sc([C@H]3C[C@H](O)[C@@H](CO)O3)nc2c1`, the inhibition in assay [1] was -13.8%; in assay [2], 19.3%.

Take `CCCCN(C(=O)/C=C/c1ccccc1)C1CCS(=O)(=O)C1` (stereo not drawn): the inhibition was -6.12% in assay [1] and -4.11% in assay [2].

Regarding `COc1ccc(S(=O)(=O)Nc2ccccc2C(=O)N2CCCC2)cc1OC`, the figures for the inhibition in assay [1] and in assay [2] were -5.26% and -1.42%, respectively.

`c1ccc(CC2CCN(c3ncnc4sccc34)CC2)cc1`: the inhibition in assay [1] was -13.8%; in assay [2], 29.4% (active).

On to `CC(C)N1C(=O)/C(=C\c2nc3ccccc3c(=O)n2-c2ccccc2)c2ccccc21`, for which the figures for the inhibition in assay [1] and in assay [2] were 7.4% and 24.2%, respectively.

As to `COC(=O)c1ccc(/C=N\NC(=O)CC(=O)NCCc2ccccc2)cc1`, the inhibition in assay [1] is -1.47%; in assay [2], -15.5%.

For `Cc1ccc(S(=O)(=O)N2[C@@H](c3cccc(Cl)c3)C(C(=O)OC(C)(C)C)=CC[C@H]2c2ccc(C(C)C)cc2)cc1`, the inhibition in assay [1] was 0.74%; in assay [2], 11.2%.

As to `C[C@H]1Cn2cnc(C(=O)Nc3cccc(Cl)c3)c2C(=O)N1`, the values for the inhibition in assay [1] and in assay [2] were 61.2% (active) and 34% (active), respectively.
